Assay results from publication PMC4336329 (PLoS ONE, 2015).
About 14,000 (4.5%) of roughly 310,000 compounds showed an effect of 50% or more. Effects have a minus sign here. The entries come from a sample that favours strong results as a whole.

What follows are molecules tested against human ether-à-go-go-related gene (hERG) potassium channel (human, UniProt Q12809) (assay: primary screen, population patch clamp on CHO cells stably expressing hERG; higher = less effect of the substance).
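Also: peak tail current of the secondary pulse compared with the same well before compound.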

human ether-à-go-go-related gene (hERG) potassium channel, sequence (Q12809 whole entry, looked up): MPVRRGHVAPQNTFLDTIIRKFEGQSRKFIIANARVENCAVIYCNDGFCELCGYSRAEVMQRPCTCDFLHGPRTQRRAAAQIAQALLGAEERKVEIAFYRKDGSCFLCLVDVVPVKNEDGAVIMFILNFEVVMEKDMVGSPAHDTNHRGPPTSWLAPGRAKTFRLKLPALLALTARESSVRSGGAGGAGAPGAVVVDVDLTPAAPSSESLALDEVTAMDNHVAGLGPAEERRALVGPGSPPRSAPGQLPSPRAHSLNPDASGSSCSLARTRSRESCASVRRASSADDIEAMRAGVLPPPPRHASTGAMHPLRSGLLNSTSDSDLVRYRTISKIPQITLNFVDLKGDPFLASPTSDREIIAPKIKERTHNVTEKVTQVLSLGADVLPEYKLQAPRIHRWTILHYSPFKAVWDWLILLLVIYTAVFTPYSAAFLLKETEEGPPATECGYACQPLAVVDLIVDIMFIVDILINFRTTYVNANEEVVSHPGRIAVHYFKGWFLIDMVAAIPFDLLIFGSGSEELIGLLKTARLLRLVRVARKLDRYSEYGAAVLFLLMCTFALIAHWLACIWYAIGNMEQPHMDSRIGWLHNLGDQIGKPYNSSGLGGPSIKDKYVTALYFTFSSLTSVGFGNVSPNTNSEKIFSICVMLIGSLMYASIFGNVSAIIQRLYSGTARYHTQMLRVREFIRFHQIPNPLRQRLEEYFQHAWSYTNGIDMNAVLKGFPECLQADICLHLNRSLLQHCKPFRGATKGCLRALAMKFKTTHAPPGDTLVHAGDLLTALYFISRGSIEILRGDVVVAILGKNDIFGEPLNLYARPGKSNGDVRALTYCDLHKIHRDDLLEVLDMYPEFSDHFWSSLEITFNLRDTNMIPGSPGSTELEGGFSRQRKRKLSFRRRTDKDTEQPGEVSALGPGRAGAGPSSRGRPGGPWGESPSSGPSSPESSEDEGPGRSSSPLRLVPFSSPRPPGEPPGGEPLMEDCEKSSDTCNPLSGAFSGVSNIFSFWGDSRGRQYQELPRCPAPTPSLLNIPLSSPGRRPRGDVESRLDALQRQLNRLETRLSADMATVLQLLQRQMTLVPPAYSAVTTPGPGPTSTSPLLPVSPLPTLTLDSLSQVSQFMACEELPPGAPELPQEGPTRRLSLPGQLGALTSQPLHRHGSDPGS

Compound	hERG current change (%, negative = inhibition) at 10uM
CC1CCCN(CCC(=O)Nc2ccc(Br)cc2)C1.Cl (stereo not drawn)	-57.6%
Cc1occc1C(=O)N/N=C/c1ccc(-c2cccc([N+](=O)[O-])c2)o1	1.37%
Cc1oc(-c2ccc(Cl)cc2)nc1CN1CCC(C(=O)NCCCN2CCCC2=O)CC1	-33.9%
NC(N)=NC(=O)c1nc(Cl)c(N)nc1N	-3.88%
COc1ccc(CNC(=S)NCc2ccc(F)cc2)cc1OC	-0.604%
COc1cccc(O)c1CN1CCC(C(=O)Nc2ccc(-c3cccc(C)c3)cc2)CC1	-11.2%
COc1ccc(N2CCN(C(=O)CNC(=O)c3cccs3)CC2)cc1	10.9%
Cc1nc2c(C#N)cnn2c2c1CCNN2C	-1.38%
O=C(c1ccc(OC2CCN(C/C=C/c3ccccc3)CC2)cc1)N1CCCCC1	-53.1%
CC(=O)Nc1ccc(NC(=O)C2CCCN(c3nnc(-n4cccc4)s3)C2)cc1 (stereo not drawn)	7.44%
Cc1noc(C)c1COc1cccc(C(=O)N(C)Cc2nc3ccccc3c(=O)[nH]2)c1	-23.5%
COc1ccc(NC(=O)CC2C(=O)N(c3ccc(OC)cc3)C(=O)N2C(C)C)cc1 (stereo not drawn)	-5.34%
CCOc1ccccc1NS(=O)(=O)c1ccc2c(c1)NC(=O)CCS2	-46%
Nc1ccccc1C(=O)NCCCN1CCN(c2cccc(Cl)c2)CC1	-71.4%
CCCC(c1nnnn1CCOC)N1CCN(C(=O)c2ccco2)CC1.Cl (stereo not drawn)	-4.1%
c1ccc(N2CCN(Cc3cnc(N4CCOCC4)s3)CC2)cc1	29.4%
CCC(CC)C(=O)Nc1ccc(-c2cn3cccnc3n2)cc1	4.74%
CCNC(=S)Nc1ccc(Cc2nc3ccccc3[nH]2)cc1	9.19%
CC(C)N(C(=O)COC(=O)c1ccc(O)cc1)C(C)C	-1.54%

Compound	hERG current change (%, negative = inhibition) at 10uM
CCc1cccc(CC)c1NC(=O)CN1CCN(c2ccccc2)CC1.Cl	-15.7%
CC(C)c1ccc(N(CC(=O)NC(C)(C)C)C(=O)CCC(=O)Nc2nccs2)cc1	2.7%
CCOc1ccccc1N1CCN(CC(O)COc2ccc3c(C)cc(=O)oc3c2)CC1 (stereo not drawn)	-53.1%
Cc1ccc(N(CC2CO2)S(=O)(=O)c2ccc(C)cc2)cc1 (stereo not drawn)	-5.18%
Fc1ccc(COc2cccc3cccnc23)cc1	-8.3%
CN(C)S(=O)(=O)c1ccc(N2CCCC2)c(C(=O)Nc2ccc(F)cc2F)c1	-33.2%
CN(CCc1ccccn1)C1CC(=O)N(c2ccc(Cl)cc2)C1=O (stereo not drawn)	6.39%
CCCCSc1n[nH]c(N)n1	14%
OC1COC(OCC2OC(OCc3ccccc3)C(O)C(O)C2O)C(O)C1O (stereo not drawn)	-11.1%
CCOC(=O)CSc1nc2ccccc2c(=O)n1C	10.1%
CN1C(=O)C(CC(=O)Nc2ccc(F)cc2)N(NC(=O)c2cccc(F)c2)C1=S (stereo not drawn)	-3.79%
Cc1ccc2c(c1)C(c1ccccc1)N(C(=O)CC(C)C)CC(=O)N2 (stereo not drawn)	-28.5%
CC(C)/C=C/CN1CCCC(N2CCN(c3cccc(Cl)c3)CC2)C1 (stereo not drawn)	-50.7%
CC(=O)c1cccc(NC(=O)C(C)N(C)CC(=O)Nc2ccc(Cl)cc2)c1 (stereo not drawn)	-5.14%
c1ccc(CN2CCc3nc4ccccc4cc3C2)cc1	-4.62%
Cc1occc1-c1nnc(SCC(=O)NCC2CCCO2)n1C (stereo not drawn)	-2%
O=C(C[n+]1cc(-c2ccccc2)n2c1CCC2)OCc1ccccc1.[Br-]	-15.2%
COCC(C)NC(=O)CSc1nc2nn(-c3ccccc3)c(=O)c-2c2n1CCCCC2 (stereo not drawn)	8.5%
Cc1sc(/C=C2\C(=O)ON=C2c2ccccc2)cc1Br	14.8%

Compound	hERG current change (%, negative = inhibition) at 10uM
CCOC(=O)c1c(S(=O)(=O)N2CCCC(C(=O)Nc3ccc(C)cn3)C2)c(C)n(C)c1C (stereo not drawn)	19.7%
Cc1ncc(CN2CCN(Cc3ccccc3)C(CCO)C2)s1 (stereo not drawn)	1.08%
Cc1cc(C)nc(NS(=O)(=O)c2ccc(NC(=O)c3ccc4c(c3)OCO4)cc2)n1	-0.197%
COCCn1nnnc1C(c1ccc(OC)cc1OC)N1CCN(c2ccccc2)CC1 (stereo not drawn)	-70.8%
CC1CCCC(NC(=O)COC(=O)Cc2c[nH]c3ccccc23)C1C (stereo not drawn)	-14%
Cc1ccn2c(=O)c(NC(=O)c3cccc4ccccc34)c(C)nc2c1	-1.31%
COCCn1c(CN2CCN(C(=O)c3ccco3)CC2)nc2c1c(=O)n(C)c(=O)n2C	-9.04%
COc1cc(C(=O)NC2Cc3ccccc3C2)ccc1OC1CCN(C(C)=O)CC1	4.22%
COc1ccc(C2=NS(=O)(=O)N(C)C(C(=O)NCc3ccc(F)cc3)=C2)cc1OC	-59%
COC(=O)CSc1cc([N+](=O)[O-])cc2c1c(C1OCCO1)nn2-c1ccccc1	-5.4%
COC(=O)CCCC(=O)N1CCCC(CCC(=O)NCc2ccc(F)c(F)c2)C1 (stereo not drawn)	0.17%
COc1cccc(C(=O)Nc2c3c(nn2-c2ccc([N+](=O)[O-])cc2)CS(=O)(=O)C3)c1	-53.8%
CC(=O)Nc1ccc(N2C(=O)C3C4CC(=O)C(c5ccccc54)C3C2=O)cc1 (stereo not drawn)	7.32%
Nc1nc2ccccc2n1/N=C/c1ccc(-c2ccccc2)o1	-11.8%
CCCN(CC(=O)Nc1ccc(F)c(F)c1F)C(=O)c1ccc(N2CCCC2=O)cc1	-4.37%
CCOc1ccc2nc(N(CCN(C)C)C(=O)/C=C/c3cccs3)sc2c1.Cl	4.24%
Cc1cc(C)c(OCC(O)CN2CCN(c3ccccn3)CC2)c(C)c1.Cl (stereo not drawn)	-58.3%
CCOC(=O)N1CCN(C(=O)CN(C)S(=O)(=O)c2ccc(Cl)cc2)CC1	8.13%
O=C(Cc1ccc(Cl)cc1)NCCc1c[nH]c2ccccc12	-19.8%
